Assay results taken from PubChem BioAssay AID1259313 (Sanford-Burnham Center for Chemical Genomics, 2017).
In all, about 340,000 compounds went through this assay and about 8,500 (2.5%) were called active. This is one part of a sample in which actives are shown more often than they occur. Unmarked numbers belong to inactive results.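 The calls were made as follows: active = melting temperature shift of at least 10% of the positive control shift, at one fixed dose; inactive = the rest.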

Each compound was assayed on Glutamate receptor ionotropic, NMDA 3A (GRIN3A) ligand-binding domain (assay: NR3A LBD thermal stabilization by compounds – biophysical, differential scanning fluorimetry, uHTS, primary screen (AID 1259313)). Settings: at 25 µM, hits give high values.

Compound | Tm shift relative to glycine control
O=C(Nc1cccc2ccccc12)N1CCC2(CC1)OCCO2 | 0%
CC[N+]1(C)CCCC(OC(=O)C(O)(c2ccccc2)c2ccccc2)C1 (stereo not given) | 1.89%
COCCNC(=O)CN1C2CCC1CC(O)(c1cccnc1)C2 (stereo not given) | 0.09%
O=C(CCNS(=O)(=O)c1ccccc1)Nc1ccc(Cl)cc1C(=O)c1ccccc1 | -5.82%
Cc1cc(N2C(=O)C3CCCN3C2c2ccc(Cl)c(Cl)c2)no1 (stereo not given) | 0.27%
CCCCCCCCCCCCn1ccc(=N)cc1 | 20.8% (active)
COc1cccc(N2C(=O)NC(=O)/C(=C\c3ccc([N+](=O)[O-])s3)C2=O)c1 | -7.7%
COc1ccc(N2C(=O)/C(=C/c3ccco3)C(=O)NC2=S)cc1 | 10.6% (active)
CCN1C(=O)C(=Cc2c(C)n(CC(=O)NCC3CCCO3)c3ccccc23)C(=O)N(CC)C1=S (stereo not given) | 0.27%
CN1CCN(C(=S)SCC(=O)Nc2ccc(Cl)cc2C(=O)c2ccccc2)CC1 | 3.94%
CCN1C(=O)NC(=O)C2(CCCC2)C1=O | 1.88%
CC1=C(C(=O)Nc2ccccc2)S(=O)(=O)CCO1 | 0.53%
O=C(COC(=O)c1ccccc1)Nc1ccc(Cl)cc1C(=O)c1ccccc1 | 12.2% (active)
CCNc1nc2[nH]c(=O)c3c(c2s1)OC(N)=C(C#N)C3c1cccs1 (stereo not given) | 1.75%
O=C1NC(=O)N(Cc2ccco2)C(=O)/C1=C\c1ccc(-c2ccc(F)cc2)o1 | 0.53%
